Among all 310,000 compounds or so, about 14,000 (4.5%) showed an effect of 50% or more. Effects have a minus sign here. For the sample, strong results were picked, then their nearest neighbours and some compounds at random.
Target: human ether-à-go-go-related gene (hERG) potassium channel (human, UniProt Q12809)
Experiment: primary screen, population patch clamp on CHO cells stably expressing hERG; higher = less effect of the substance
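Also: peak tail current of the secondary pulse compared with the same well before compound.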

Chain of human ether-à-go-go-related gene (hERG) potassium channel (Q12809 whole entry, looked up): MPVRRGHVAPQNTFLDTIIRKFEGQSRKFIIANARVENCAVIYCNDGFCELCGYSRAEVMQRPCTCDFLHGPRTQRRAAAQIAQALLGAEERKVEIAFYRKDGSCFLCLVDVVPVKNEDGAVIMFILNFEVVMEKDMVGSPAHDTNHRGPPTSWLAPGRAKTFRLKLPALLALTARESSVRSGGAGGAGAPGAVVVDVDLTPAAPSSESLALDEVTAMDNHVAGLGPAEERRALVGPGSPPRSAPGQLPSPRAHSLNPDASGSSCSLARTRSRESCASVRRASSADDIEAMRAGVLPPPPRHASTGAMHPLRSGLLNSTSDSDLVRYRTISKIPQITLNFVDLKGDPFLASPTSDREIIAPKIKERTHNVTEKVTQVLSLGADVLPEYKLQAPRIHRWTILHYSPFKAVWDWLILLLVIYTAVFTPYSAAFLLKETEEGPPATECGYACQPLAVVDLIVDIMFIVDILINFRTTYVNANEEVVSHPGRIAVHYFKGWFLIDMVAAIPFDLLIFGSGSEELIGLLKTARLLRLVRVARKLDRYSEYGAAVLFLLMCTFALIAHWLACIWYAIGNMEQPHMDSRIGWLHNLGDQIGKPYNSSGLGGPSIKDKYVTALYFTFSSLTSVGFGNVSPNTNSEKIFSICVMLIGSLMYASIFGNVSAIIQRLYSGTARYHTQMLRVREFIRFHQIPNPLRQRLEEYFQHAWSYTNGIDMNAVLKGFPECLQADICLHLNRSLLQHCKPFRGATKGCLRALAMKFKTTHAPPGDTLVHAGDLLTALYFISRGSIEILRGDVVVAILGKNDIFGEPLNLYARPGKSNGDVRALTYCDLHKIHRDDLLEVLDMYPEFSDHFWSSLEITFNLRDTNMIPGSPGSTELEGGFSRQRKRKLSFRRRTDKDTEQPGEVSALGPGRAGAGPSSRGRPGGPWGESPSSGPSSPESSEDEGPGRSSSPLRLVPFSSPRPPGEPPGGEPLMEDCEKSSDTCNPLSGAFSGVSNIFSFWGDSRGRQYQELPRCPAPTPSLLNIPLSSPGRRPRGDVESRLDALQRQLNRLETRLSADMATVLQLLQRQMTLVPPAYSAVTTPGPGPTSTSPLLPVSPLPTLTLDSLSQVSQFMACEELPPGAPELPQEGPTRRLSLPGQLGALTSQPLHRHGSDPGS

SMILES	hERG current change (%, negative = inhibition) at 10uM
CC(C)N(C(=O)COC(=O)CNC(=O)c1ccc(Br)cc1)c1ccccc1	-15.5%
O=C(Nc1ccc(C(=O)N2CCN(c3ccccn3)CC2)cc1)c1ccc(Br)o1	-66.7%
O=C(Nc1ncccc1O)c1ccc(Cl)c(S(=O)(=O)N2CCCCCC2)c1	-61%
O=C(OCC(O)COc1ccccc1)c1ccc([N+](=O)[O-])cc1 (stereo not drawn)	-7.79%
CSc1nnc(SCC(=O)N(C)c2c(N)n(Cc3ccccc3)c(=O)[nH]c2=O)s1	5.79%
O=C(Cc1ccc(Cl)cc1)NCCc1c[nH]c2ccccc12	-19.8%
O=[N+]([O-])c1ccc(S(=O)(=O)Nc2ccc(-c3ccc(N4CCCC4)nn3)cc2)cc1	-8.67%
CC(=O)N/C(=C/c1ccccc1)C(=O)N1CCCCC1	10.3%
OCC(O)C(O)C(O)C(O)C1NCCS1 (stereo not drawn)	0.867%
CCC(CO)NC(=O)c1cccc(S(=O)(=O)N2c3ccccc3CC2C)c1 (stereo not drawn)	2.65%
O=C(O)c1ccc(S(=O)(=O)c2ccc(Sc3ccc(C(=O)O)c(C(=O)O)c3)cc2)cc1	23.3%
COc1ccc(S(=O)(=O)n2cnc3ccccc32)cc1OC	12.4%
O=C(CSc1nc2c(c(=O)n1-c1ccc(Cl)cc1)SCC2)N1CCOCC1	-14.2%
CCOc1ccc(N2CC(C(=O)Oc3ccccc3)CC2=O)cc1 (stereo not drawn)	-10.9%
CCOc1cccc(CN2CCCC(N3CCc4ccccc4C3)C2)c1O (stereo not drawn)	-52.9%
CC(On1nnc2ccccc21)C(=O)N1CCN(Cc2ccccc2)CC1 (stereo not drawn)	18.2%
C=CCn1c(O)c(C(C)=NCCc2c[nH]c3ccccc23)c(=O)[nH]c1=O	-31.9%
CCn1c(SC(C)C(=O)NCC2CCCO2)nc2scc(-c3ccccc3)c2c1=O (stereo not drawn)	-28.7%
CS(=O)(=O)N(CCc1ccccc1)CC(=O)NCc1ccco1	-3.21%
Cc1cc(C)c2c(=O)n(CC(=O)NCCCN3CCOCC3)sc2n1	11.4%
CCCN(CCC)CCN1C(=O)C2C(C(=O)Nc3cccc(SC)c3)C3C=CC2(O3)C1C(=O)NC1CCCCC1 (stereo not drawn)	-68.2%

SMILES	hERG current change (%, negative = inhibition) at 10uM
Fc1cccc(Cc2noc(CN3CCN(C4CCc5ccccc5C4)CC3)n2)c1 (stereo not drawn)	-78.6%
COc1ccc(NC(=O)CCCn2c(=O)oc3ccccc32)cc1Cl	-12.9%
Cc1ccc2nc(NC(=O)c3ccc(-c4nc5ccccc5s4)s3)sc2c1	0.614%
O=c1c2ccccc2cnn1Cc1n[nH]c(=S)n1-c1ccc(Cl)cc1	14.5%
COCCNC(=O)CCC1CCN(Cc2ccc(-c3ccccc3)cc2)CC1	-63.6%
CC(C)(C)c1ccc(N2C(=N)SCC2=O)cc1	-0.538%
Cc1ccc(OP(=O)(NC(C)c2ccccc2)Oc2ccc(C)cc2)cc1 (stereo not drawn)	17.6%
CSc1ccccc1NC(=O)CN1CCCCC1C (stereo not drawn)	0.324%
CCOC(=O)c1[nH]ncc1CN1CCCC(C(=O)c2ccc(SC)cc2)C1 (stereo not drawn)	-73%
CCN(CC)CCCNC(=S)Nc1ccc(Br)cc1	-53.2%
Cc1cccc(OCC(O)CN2C(C)(C)CC(O)CC2(C)C)c1 (stereo not drawn)	-33.2%
COc1ccc(-c2[nH]c(-c3ccc(F)cc3)nc2SCC(=O)NCc2ccco2)cc1OC	18.8%
CCn1c(SCC(=O)Nc2oc(-c3ccccc3)c(-c3ccccc3)c2C#N)nnc1-c1ccncc1	-68.2%
Cc1ccc(CN2CCN(Cc3ccccc3)C(CCO)C2)s1 (stereo not drawn)	-62.8%
CC(Oc1cccc(Cl)c1)C(=O)Nc1ccccc1N1CCCC1 (stereo not drawn)	-15.3%
Cc1cc(Cl)c2oc(C(=O)N3CCC(O)(c4ccccc4)CC3)c(C)c2c1	8.87%
O=C(N/C(=C/c1cccc([N+](=O)[O-])c1)C(=O)N1CCCC1)c1ccccc1	-46%
CCOC(=O)C1CCN(CC(=O)c2c(C)[nH]c3cc(C)ccc23)CC1	-60.5%
CC(C)CNC(=S)NC(=O)c1ccc(F)cc1	5.45%
COc1ccc(CCNC(=O)CCCCC(=O)NCCc2ccc(OC)c(OC)c2)cc1OC	4.7%
CCn1cc(C(=O)NCCC(C)C)c(=O)c2cc(F)c(N3CCN(C(=O)c4ccco4)CC3)cc21	-11.3%

SMILES	hERG current change (%, negative = inhibition) at 10uM
CN(CCC#N)C(=O)COC(=O)c1ccc(Cl)c(S(N)(=O)=O)c1	21.8%
CCCn1cnc2cc(NCc3ccccc3O)ccc21	-0.21%
CC(C)(C)c1cc(NCCCn2ccnc2)n2ncc(-c3ccccc3)c2n1	-18%
Cc1ccc2nc(Cl)c(C3CC(c4ccco4)=NN3S(C)(=O)=O)cc2c1 (stereo not drawn)	-62.6%
CN(C)S(=O)(=O)c1ccc(S(=O)(=O)N2CCN(CCC#N)CC2)cc1	-1.43%
Cc1ccccc1N=C1SCCN1C(=O)CN1C(=O)NC2(CCCC2)C1=O	-21.7%
O=C(CSc1nnc(-c2cccnc2)o1)Nc1cccc(F)c1	-1.97%
Cc1ccc(S(=O)(=O)N(C)C)cc1NC(=O)COC(=O)C1CCN(S(=O)(=O)c2cccs2)CC1	-81.9%
C=CCn1c(SCC(=O)Nc2cccnc2Cl)nnc1-c1ccc(Cl)cc1	-45.4%
OC(CNCC1(N2CCCCC2)CCCCC1)COc1ccc(Cl)cc1Cl (stereo not drawn)	-73.7%
O=C(Nc1cccnc1)c1ccc(Cl)c(S(=O)(=O)N2CCCCCC2)c1	-31.6%
CC(=O)c1ccc(-n2nnnc2SCC(=O)Nc2cccc(NC(=O)c3ccco3)c2)cc1	6.89%
CCn1c(/C=C2\C(=O)Nc3ccccc32)nc2ccccc2c1=O	-18.3%
CCOC(=O)C1CCCN(S(=O)(=O)c2cccc3cccnc23)C1 (stereo not drawn)	-14.9%
COc1ccc(/C=N/NC(=O)CN(c2ccc(OC)cc2)S(=O)(=O)c2ccccc2)cc1	-7.15%
Fc1cccc(-c2cc3nc4c(c(N5CCOCC5)n3n2)CCCC4)c1	-24.1%
COc1ccc(CCN(C)C(=O)C2CCN(Cc3ccccc3)CC2)cc1OC.O=C(O)C(=O)O	3.36%
CCC(Sc1nc2ccncc2[nH]1)C(=O)Nc1cc(Cl)ccc1C (stereo not drawn)	-44.3%
CC(=O)c1ccc(S(=O)(=O)N2CCN(c3nc(-c4cccnc4)nc4ccccc34)CC2)cc1	-40.4%
CCN(c1cccc(C)c1)S(=O)(=O)c1ccc(-c2cc(C)no2)s1	5.94%
CC(=O)O.CC1(C)CC(=O)C2=C(C1)NC1=C(C(=O)c3ccccc31)C2c1cc([N+](=O)[O-])ccc1O (stereo not drawn)	-37.1%

SMILES	hERG current change (%, negative = inhibition) at 10uM
CCOc1ccc(C2N(c3ccc(OC)cc3)C(=O)C3CCCN32)cc1OC (stereo not drawn)	-3.49%
Cn1nnc2cc(C(=O)N3CCN(c4ccccc4)CC3)ccc21	-3.95%
CCOc1ccc(NC(=O)CN(C)C(=O)CC2OC(=O)c3ccccc32)cc1OCC (stereo not drawn)	0.75%
COc1ccc(N(CC(O)CN2CCOCC2)S(=O)(=O)c2ccccc2)cc1 (stereo not drawn)	-12.1%
COc1ccc(CCN=C(N)NS(=O)(=O)c2ccccc2)cc1OC	19.5%
COc1ccc(Cl)cc1NC(=O)CN(C)C(=O)c1cc(=O)c2ccccc2o1	-28%
O=C(CCNC(=O)c1ccc([N+](=O)[O-])cc1)NCCc1ccc(Cl)cc1	-40.4%
CCC(C)n1c(=N)c(C#N)cc2c(=O)n3cccc(C)c3nc21 (stereo not drawn)	-66.9%
Fc1ccc(NC(=S)N2CCCC2)cc1Cl	8.95%
O=C(Nc1ccc(Cc2ccncc2)cc1)c1ccc(Br)o1	-35.8%
Cc1cccc(NC(=O)C2CCN(C(=O)c3ccccc3C)CC2)n1	-17.6%
Cc1ccc2nc(C)c3c(c2c1)N(c1ccc(F)cc1)CC3	-92.2%
COc1cc2cc(C(=O)NCCc3ccccc3)[nH]c2cc1OC	19.2%
Cc1[nH]nc2c1C1(CCOCC1)C(C#N)=C(N)O2	-56.7%
CCOc1ccccc1OCCN1CCC(Cc2ccccc2)CC1.O=C(O)C(=O)O	-67.4%
COc1ccc(C(CC(=O)N2CCC3(CC2)OCCO3)NS(=O)(=O)c2ccc(OC)cc2)cc1 (stereo not drawn)	7.14%
CN(C1CCCCC1)S(=O)(=O)c1ccc(S(=O)(=O)N2CCN(C(=O)c3ccccc3F)CC2)cc1	-12.2%
Cc1ccc(S(=O)(=O)N2CCN(CC(=O)N3CCOCC3)CC2)cc1	16.8%
Cl.NCCNc1ccc([N+](=O)[O-])cc1	-6.16%
COc1cc2c(-c3ccc(O)cc3)nc3c(c(C)nn3-c3ccccc3)c2cc1OC	11.5%
Cc1cccc(NC(=S)N2CCN(Cc3ccccc3)CC2)c1C	-13.2%

Reference: paper PMC4336329 (PLoS ONE, 2015)
